Assay outcomes deposited in PubChem BioAssay by National Center for Advancing Translational Sciences (NCATS).
Rows were chosen to be rich in hits. Some 3.8% of all compounds tested hit in one or more screens of this group.
Nrf2 block = inhibitors of Nrf2 signaling | A549 ARE-Fluc reporter, luciferase luminescence, 18-24 h | Potency, µM (highest dose often 46 µM), for the others: at the top dose activity change, negative = inhibition, most hits filed as inhibitors | hit rate 2.1% among 360,000; note: % is set by controls: 0 for no effect and ±100 for the full control effect; nearly all actives have a fitted effect of over 60% in size
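Nrf2 activity is the BugLite luminescence, read 15 min after reagent at room temperature, following CellTiter-Fluor cytotoxicity readout (30 min, 37C). Compound titrations were applied for 18-24 h to 5000 A549 ARE_Fluc cells/well in 5% FBS OPTI-MEM.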
HepG2 tox = HepG2 cytotoxicity, counter-screen for TGF-b inhibitors; HepG2 CAGA-GFP viability, ATP luminescence, 18 h; hit rate 0.76% among 410,000; Potency, µM (doses to about 46.1 µM), for the others: at the top dose activity change, negative = cytotoxicity, hits mostly cytotoxic
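CellTiter-Glo luminescence gave cytotoxicity after 18 hours at 37 degrees C. The cells were HepG2 CAGA-GFP in 1% FBS DMEM, stimulated with 500 pg/mL TGF-beta after compound addition. %Activity was normalised to no-cell wells (complete cell-killing) and DMSO (no toxicity), and curves were fitted and classified.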
ATXN viability = cell viability loss in ATXN counter-screen; S2 cells (HEK-293 line with an ATXN2-luciferase reporter) viability, CellTiter-Fluor protease fluorescence, 24 h; Potency, µM (titrated, usually from 56.7 µM), hits mostly cytotoxic; hit rate 0.49% among 400,000; note: nearly all actives have a fitted effect of over 40% in size
A549 viability = counter-screen for Nrf2 inhibitors: cytotoxicity in A549 cells; A549 ARE-Fluc cells, CellTiter-Fluor viability, 18-24 h; Potency, µM (highest dose often 46 µM), inactives show top-dose activity change, negative = cytotoxicity, hits mostly inhibitors; hit rate 0.16% among 390,000; AID 504648; note: % is set by controls: 0 for no effect and ±100 for the full control effect
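A549 ARE_Fluc cells in 5% FBS OPTI-MEM were exposed to compounds in concentration-response for 18-24 h at 37 deg C. Viability was read by CellTiter-Fluor fluorescence (Ex 405/Em 525) after 30 min, before the luciferase read.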
TGFb inhibitor = TGF-b pathway inhibition; Potency, µM (titrated, usually from 46.1 µM), without a hit: at the top dose activity, negative = inhibition, most hits filed as inhibitors; AID 588855; HepG2 CAGA-GFP TGF-b/SMAD3 reporter, GFP fluorescence, 18 h; TGF-beta stimulated, 500 pg/mL final; hit rate 1.2% among 410,000; note: % is set by controls: 0 for no effect and ±100 for the full control effect; nearly all actives have a fitted effect of over 65% in size
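Smad-responsive CAGA-GFP expression was quantified in HEPG2 cells exposed to compounds and 500 pg/mL final TGF-beta for 18 h at 37 degrees C; unstimulated wells defined full inhibition.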
ATXN2 expr inh = reduces ATXN2 reporter expression in HEK-293 cells | HEK-293 ATXN2-luciferase reporter, luminescence, 24 h | Potency, µM (doses to about 57 µM), without a hit: at the top dose activity change, negative = inhibition, hits mostly inhibitors | hit rate 0.72% among 360,000; note: % is set by controls: 0 for no effect and ±100 for the full control effect; nearly all actives have a fitted effect of over 55% in size
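ATXN2-luciferase reporter cells (luciferase flanked by upstream and downstream ATXN2 gene portions) were treated 24 h at 37 °C with compounds at up to 57 uM. SteadyGlo luminescence gave expression; GF-AFC fluorescence gave viability.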
Starred values were filed as active, the others as inactive; i = inactive; u = inconclusive; x = no result shown; ! = not active in a repeat; [ ] = dose if it differs, or a comment. Calls come from the whole dose curve; as a rule, active = well fitted curve in the direction sought with a large enough effect; inconclusive = small, poorly fitted or top-dose-only effect, or another doubt; inactive = no such curve, though single readings can be large; an effect the other way counts as inactive or inconclusive. Potency is the fitted concentration of half-maximal effect.

SMILES | Nrf2 block | HepG2 tox | ATXN viability | A549 viability | TGFb inhibitor | ATXN2 expr inh
Cc1csc(NC(=O)c2cn3ccccc3n2)n1 | u | -64% | i | -9% | 0% | 4µM*
CS(=O)(=O)N(Cc1ccccc1)c1ccc(C(=O)Nc2cccc(Cl)c2)cc1 | u | 11µM* | x | -1% | 16µM* | 0%
Cc1nc2ccc3nc(NC(=O)c4ccc5c(c4)OCCO5)sc3c2s1 | -1% | -12% | i | -5% | 15% | 4%
O=C1c2ccccc2/C(=C\c2ccc3[nH]ccc3c2)N1c1ccccc1 | -17% | -3% | u | -8% | -6% | -4%
CCOC(=O)c1c(NC(=O)/C=C/C(=O)O)sc(C)c1-c1ccc(C(C)(C)C)cc1 | u | 13µM* | u | -2% | u | -13%[11.3 µM]
Nc1nc(Cl)cc(NCCc2ccc(O)cc2)n1 | 12% | 1% | i | 2% | 3% | -10%
CSc1ncnc2[nH]ccc12 | -8% | 2% | i | 3% | 21% | 1%
CCCCNc1cc(NC(C)=O)cc2cc(OC)c(OC)cc12 | -6% | -31% | i | -4% | 10µM* | -16%
Cc1cccc(Nc2nc(N)c([N+](=O)[O-])c(NCCO)n2)c1 | u | 2% | i | -6% | -1% | -15%
Cc1ccc(CN(C(=O)c2ccc(F)cc2)c2ccccn2)o1 | -7% | 0% | i | 3% | -20% | 5%
COc1ccc(-c2csc(NC(=O)Cc3ccccc3F)n2)cc1OC | 21µM* | -2% | i | u | u | -31%
O=C(CC1Sc2ccc(C(F)(F)F)cc2NC1=O)Nc1ccc(Cl)c(C(F)(F)F)c1 (centres undefined) | u | -97% | i | -15% | 14µM* | u
CS(=O)(=O)c1sc(C#N)c2c1C(=O)CC(c1ccccc1)C2 (centres undefined) | u | -100% | 6.3µM* | 4% | u | 5µM*
CCCOc1ccc(C2C(=O)N(C3CCCCCC3)CC(=O)N2CCC)cc1OC (centres undefined) | x | -28% | x | -4% | -5% | x
Cc1ccc2nc(-c3ccco3)c(CC(C)(C)C)n2c1 | x | -29% | 20µM* | x | u | u
Oc1cccc(/C=N/N(Cc2ccccc2)c2ccccc2)c1 | 14% | 13µM* | i | 0% | u | -9%
COc1ccc(-c2noc(CCCC(=O)O)n2)cc1 | 1.8µM* | -5% | i | -2% | -10% | 4µM*
CNC(=S)NNC(=O)c1sc2cc(C(F)(F)F)cnc2c1-c1ccccn1 | 2% | 2.5µM* | i | 0% | 0% | -3%
O=c1c2cn[nH]c2nc(SCc2c(F)cccc2F)n1-c1ccc(Cl)cc1 | u | -106% | i | -5% | 16µM*! | -13%
Cc1sc2c(c1C)c(=O)n(-c1ccccc1)c(=O)n2CC(=O)c1ccc(Cl)cc1 | 20% | 7% | i | u | 12% | -16%
CCCCNC(=O)c1ccc(NC(C)=O)c(Cl)c1 | -16% | -5% | i | 0% | -2% | -28%
O=C(Nc1ccc([N+](=O)[O-])cc1)/C(=C/c1cccc([N+](=O)[O-])c1)NC(=O)C1CCCCC1 | -10% | -10% | i | -5% | -16% | -8%
CCOc1ccc(CCNC(=O)CCn2c(=O)c3cccn3c3ccc(F)cc32)cc1OCC | 16% | -28% | x | 4% | -17% | x
Cc1ccc(/C=[N+](\[O-])c2ccc(N(C)C)cc2)c2nsnc12 | u | 14µM* | u | -27% | 7.9µM* | u
